About 83,000 compounds went through this panel and 20% of them were active in at least one assay; those are over-represented in the sample as a whole.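 Single-concentration screen, 48 h exposure, 96-well plates. Endpoint: percent growth. Below 10 = active.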 A number with no mark means an inactive call. Calls of active or inactive are those of the source.

For this assay, the system named is NCI/ADR-RES ovarian. As to the kind of experiment: NCI-60 one-dose screen, 48 h (100 = growth as untreated, 0 = no growth, -100 = all killed). The following applies: 10 µM unless noted. The protocol: Growth inhibition of the NCI/ADR-RES human […] tumor cell line is measured as a screen for anti-cancer activity. Cells are grown in 96 well plates and exposed to the test compound for 48 hours. Compounds are tested at a single concentration, which is 10^-5 M for most compounds. The reported endpoint is percent growth (GI% or GIPRCNT), where numbers from 0 - 100% represent growth inhibition, and numbers from -100% - 0 represent cell death. For example, a value of 40 represents 60% growth inhibition. A value of 0 means no net growth occurred over the course of the experiment. A value of -40 indicates 40% of cells at the beginning of the experiment died by the end of the experiment. A value of -100 means all cells are dead at the end of the experiment.
NCI-60 Human Tumor Cell Lines Screen was performed using the standard one-dose NCI protocol, which is described in more detail at https://dtp.cancer.gov/discovery_development/nci-60/default.htm.
Compounds with GIPRCNT values below 10 were considered active. Activity score was based on GIPRCNT using the following formula: […]
Score is 0 for GIPRCNT values of 100 or above, 50 for GIPRCNT values of 0, and 100 for GIPRCNT values of -100.
Turning to `CC1(C(=O)O)CCC(N)(C(=O)O)C1(C)C` (stereo not given), the growth is 118%.

`CC(C)=CC/C=C(/C)[C@H]1CC[C@]2(C)[C@@H]1CC[C@@H]1[C@@]3(C)CCC(=O)NC(C)(C)[C@@H]3CC[C@]12C`: the growth was 13% [100 µM].

As to `O=[N+]([O-])c1cc([N+](=O)[O-])c(C(F)(F)F)cc1NN=C(c1ccc(O)cc1)c1ccc(O)cc1`, the growth was -19.9% (active). For the compound `Cn1cc(-c2nnc(-c3cn(C)c4ncc(Br)cc34)o2)c2ccccc21`, the growth was 68.9%.

As for `CCOC(=O)c1ccc2nc(-c3c(C)nn(-c4ccccc4)c3N3CCOCC3)[nH]c2c1`, the growth is 95.9%. Turning to `Cc1nc(-c2ccccc2)sc1CC#N`, the growth is 109%. Consider `COc1ncc(-c2ccc3nc(N)n(-c4ccccc4C(F)(F)F)c(=O)c3c2)cc1S(=O)(=O)Nc1ccc(F)cc1F`, for which the growth is 25.4%.

`Nc1nc(Nc2ccccc2)c2ncn(Cc3cc4c(cc3Br)OCO4)c2n1`: the growth was 8.6% (active). For the compound `CCOC(=O)c1cc(C#N)n2ncc3ccccc3c12`, the growth is 97.7%.

As to `O=C(O)c1cn(C2CC2)c2cc(N3CCN(Cc4c(O)ccc5ccccc45)CC3)c(F)cc2c1=O`, the growth is 45.4%. For `CCCCNC(=O)NS(=O)(=O)Cc1ccccc1`, the growth was 112%. In the case of `Cc1ncc(C(=O)Nc2ccc(CN3CCN(C)CC3)c(C(F)(F)F)c2)cc1C#Cc1c(N)ncc2ccc(C#N)cc12`, the growth was 61.7%. Regarding `C#C[C@]1(O)CC[C@H]2[C@@H]3CC=C4c5nc(Nc6ccc(OC)cc6OC)sc5CC[C@]4(C)[C@H]3CC[C@@]21C`, the growth was 50.3%. As to `O=[N+]([O-])c1cccc(/C=C/c2ccc3ccccc3n2)c1`, the growth is 71.2%. As to `C#C[C@]1(O)CC[C@H]2[C@@H]3CC=C4c5nc(Nc6ccccc6[N+](=O)[O-])sc5CC[C@]4(C)[C@H]3CC[C@@]21C`, the growth was 75.8%. For `CCOc1cc(NC(=O)c2ccccc2)c(OCC)cc1N`, the growth was 111%. The value for `CCN(CC)CC(C)Nc1ccc(C)c2sc3ccccc3c(=O)c12` (stereo not given) was 68.7%. On to `COc1cc2c(c(OC)c1)C1c3cc(OC)ccc3NC(=O)N1CC2` (stereo not given), for which the growth was 51.5%. Regarding `CC(C)CCNCC(C)(C)O`, the growth is 118%. The value for `C=C(C)[C@@H]1CC[C@]2(C)[C@H](CC[C@@H]3[C@@H]([C@@](C)(O)CCC=C(C)C)CC[C@]32C)[C@@]1(C)CCC(=O)N1CCN(C)CC1` was -87% [100 µM] (active); that for `c1ccc(-c2nc(N3CCCNCC3)c3nc(-c4ccccc4)oc3n2)cc1` was -11.8% (active). `Fc1ccc(NC(=S)c2ccccc2)cc1`: the growth was 108%.

For the compound `COc1cc(-c2cc(-c3ccc(Nc4ncnc5cc(Cl)ccc45)cc3)nc(N3CCCCC3)n2)cc(OC)c1OC`, the growth is 104%.

`Fc1cc2[nH]ncc2c2c3c(c(-c4cn[nH]c4C(F)(F)F)nc12)C1CCC3C1` (stereo not given): the growth was 55.7%. As to `O=C(N/N=C/c1c(Cl)cccc1Cl)c1cccc(Nc2ccnc(C(F)(F)F)c2)c1`, the growth was 102%. The value for `CCN(CC)c1ccc(/C=C/c2ccc3cc(C)ccc3[n+]2CC)cc1` was 45.7%; that for `CC(=O)Nc1ccc2nc3ccc(NC(C)=O)cc3[n+](-c3ccccc3)c2c1` was 107%; that for `COc1ccc(C(=O)CCC(=O)O)cc1` was 83.6%. As to `CN(C)c1cc(NN=C(c2ccc(O)cc2)c2ccc(O)cc2)c([N+](=O)[O-])cc1[N+](=O)[O-]`, the growth is 44.2%. `C[n+]1cccc(NC(=O)c2ccc3ccc4ccc(C(=O)Nc5ccc[n+](C)c5)nc4c3n2)c1`: the growth is 101%. Take `CC(C)OC(=O)Nc1cc(F)c(F)cc1F`: the growth is 102%. The same measure for `O=c1cc(-c2ccccc2)oc2c(O)c(O)ccc12`: 24.5%; for `COc1ccc2c(c1)C(C)Cc1c(ncnc1-n1cnc3ccccc31)N2C` (stereo not given): 11.3%. With `CC1(C)CC(=O)c2c(ccc(C(=O)C[C@@H](N)CO)c2N)O1`, the growth was 35%. For the compound `COc1cc2c(c(Br)c1N)-c1cc(Br)c(N)cc1C2=O`, the growth was 47.8%. For the compound `Cc1ccc(NC(=O)N[C@@H](Cc2cc(F)cc(F)c2)C(=O)N[C@@H]2C(=O)N3CCC[C@H]3C(=O)N3CCCC[C@H]3C(=O)N[C@@H](C)C(=O)N3C[C@H](C)C[C@H]3C(=O)O[C@H]2C)cc1`, the growth is 34.4%. Consider `O=C1CC(c2ccccc2)Cc2nc3ccc(Cl)cc3cc21` (stereo not given), for which the growth was 7.96% (active). As for `CCOC(=O)c1sc2nc(-c3cc(OC)c(OC)c(OC)c3)nc(N3CCOCC3)c2c1C`, the growth is 53.9%.

In the case of `O=C1/C(=C/c2ccc(OCc3ccccc3)cc2)Oc2cc(OCCN3CCCCC3)ccc21`, the growth was 79.2%. On to `C=CCCC1(C)NC(=O)NC1=O` (stereo not given), for which the growth is 103%.

Source of the values: PubChem BioAssay (NCI).
